From PubChem BioAssay (EPA / NIEHS)
Records with an inconclusive call do not appear. Some compounds were tested as several samples or in several runs, with calls that do not always agree. Active and inactive are the calls of the source. The calls were made as follows, unless noted: active = hit-call score of the fitted dose curve at least 0.9, where 1 is the maximum; inconclusive = response in the unintended direction; inactive = score below 0.9.

Tests used:
[1] = biological target: Glucocorticoid receptor (Homo sapiens) (UniProt P04150); assay: ATG_GR_TRANS: Attagene TRANS-FACTORIAL HepG2 Assay for human Glucocorticoid Receptor (GR) (AID 2282978); settings: HepG2 Attagene TRANS GR reporter, mRNA transcription;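 also: activators score as hits since higher reporter transcript over DMSO is fitted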
Chain of Glucocorticoid receptor (Homo sapiens) (P04150 whole entry, looked up, the tested form may be a part): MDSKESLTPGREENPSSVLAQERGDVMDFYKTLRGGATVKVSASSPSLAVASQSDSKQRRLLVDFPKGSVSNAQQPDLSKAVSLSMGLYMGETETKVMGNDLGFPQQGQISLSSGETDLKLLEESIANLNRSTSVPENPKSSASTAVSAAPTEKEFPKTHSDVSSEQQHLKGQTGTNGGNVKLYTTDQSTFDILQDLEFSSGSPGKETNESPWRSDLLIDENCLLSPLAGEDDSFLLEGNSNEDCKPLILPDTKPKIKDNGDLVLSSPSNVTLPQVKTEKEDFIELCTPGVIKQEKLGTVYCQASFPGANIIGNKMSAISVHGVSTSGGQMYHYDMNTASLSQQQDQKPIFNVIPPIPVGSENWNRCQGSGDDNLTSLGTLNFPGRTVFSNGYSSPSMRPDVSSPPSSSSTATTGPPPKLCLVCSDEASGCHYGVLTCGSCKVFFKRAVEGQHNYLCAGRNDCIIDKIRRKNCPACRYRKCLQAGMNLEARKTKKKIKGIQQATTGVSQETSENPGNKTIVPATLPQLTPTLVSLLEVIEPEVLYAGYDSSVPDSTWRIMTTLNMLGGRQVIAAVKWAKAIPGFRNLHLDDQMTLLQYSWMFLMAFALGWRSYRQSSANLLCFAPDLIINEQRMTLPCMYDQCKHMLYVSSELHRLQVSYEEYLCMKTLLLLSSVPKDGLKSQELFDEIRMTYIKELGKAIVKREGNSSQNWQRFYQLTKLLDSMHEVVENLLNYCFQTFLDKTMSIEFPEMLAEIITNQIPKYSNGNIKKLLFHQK
In short: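 Fluorescent capillary-electrophoresis quantitation of reporter mRNA is the readout, taken 24 h after dosing human HepG2 cells carrying transiently transfected GAL4-UAS reporter units activated by chimeric NR-GAL4 fusions; activity scored as induction over DMSO.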

[2] = biological target: Bile acid receptor (Homo sapiens) (UniProt Q96RI1); assay: ATG_FXR_TRANS: Attagene TRANS-FACTORIAL HepG2 Assay for Farnesoid X Receptor (FXR) (AID 2282979); settings: HepG2 Attagene TRANS FXR-GAL4 reporter transcription;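 also: hits raise reporter mRNA above DMSO so AC50 marks FXR activation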
Chain of Bile acid receptor (Homo sapiens) (Q96RI1 whole entry, looked up, the tested form may be a part): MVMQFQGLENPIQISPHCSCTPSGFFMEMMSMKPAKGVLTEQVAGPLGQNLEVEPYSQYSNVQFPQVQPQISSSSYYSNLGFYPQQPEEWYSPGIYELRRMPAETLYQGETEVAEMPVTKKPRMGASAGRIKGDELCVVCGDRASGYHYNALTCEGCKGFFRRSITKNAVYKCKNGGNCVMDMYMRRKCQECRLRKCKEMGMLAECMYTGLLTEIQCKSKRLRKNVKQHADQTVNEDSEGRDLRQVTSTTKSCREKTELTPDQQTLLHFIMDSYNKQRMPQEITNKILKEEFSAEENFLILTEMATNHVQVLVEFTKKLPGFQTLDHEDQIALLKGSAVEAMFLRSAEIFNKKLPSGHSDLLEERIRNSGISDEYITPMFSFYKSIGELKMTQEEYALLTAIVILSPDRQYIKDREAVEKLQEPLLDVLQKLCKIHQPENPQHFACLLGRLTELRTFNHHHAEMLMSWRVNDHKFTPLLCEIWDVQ
In short: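 HepG2 cells were transiently transfected with GAL4-UAS reporters driven by chimeric NR-Gal4 proteins and dosed for 24 h. Reporter mRNA was quantified by RT-PCR, fluorescent labelling, HpaI digestion and capillary electrophoresis, with gain of signal scored versus DMSO.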

[3] = biological target: Oxysterols receptor LXR-alpha (Homo sapiens) (UniProt Q13133); assay: ATG_LXRa_TRANS: Attagene TRANS-FACTORIAL HepG2 Assay for human Liver X Receptor alpha (LXRa) (AID 2282980); settings: HepG2 Attagene TRANS reporter, LXRa transactivation
Chain of Oxysterols receptor LXR-alpha (Homo sapiens) (Q13133 whole entry, looked up, the tested form may be a part): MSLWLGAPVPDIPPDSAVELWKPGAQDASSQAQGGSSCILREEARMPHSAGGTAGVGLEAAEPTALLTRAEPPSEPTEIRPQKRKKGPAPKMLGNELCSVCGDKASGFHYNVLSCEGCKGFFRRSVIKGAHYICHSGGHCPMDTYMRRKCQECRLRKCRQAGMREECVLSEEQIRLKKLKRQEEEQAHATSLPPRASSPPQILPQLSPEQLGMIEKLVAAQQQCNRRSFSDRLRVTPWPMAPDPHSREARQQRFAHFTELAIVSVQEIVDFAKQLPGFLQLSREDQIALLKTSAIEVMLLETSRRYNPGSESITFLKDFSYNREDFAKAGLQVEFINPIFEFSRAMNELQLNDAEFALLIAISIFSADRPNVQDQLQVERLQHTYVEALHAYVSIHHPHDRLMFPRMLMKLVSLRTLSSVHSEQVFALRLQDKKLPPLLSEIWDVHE
In short: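 HepG2 cells transiently transfected with GAL4-UAS reporter units for chimeric NR-Gal4 proteins, exposed to chemicals for 24 h. Reporter mRNA quantified by RT-PCR and capillary electrophoresis; gain of signal fitted relative to DMSO.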

[4] = biological target: Oxysterols receptor LXR-beta (Homo sapiens) (UniProt P55055); assay: ATG_LXRb_TRANS: Attagene TRANS-FACTORIAL HepG2 Assay for human Liver X Receptor beta (LXRb) (AID 2282981); settings: HepG2 Attagene TRANS GAL4-LXRb reporter, mRNA
Chain of Oxysterols receptor LXR-beta (Homo sapiens) (P55055 whole entry, looked up, the tested form may be a part): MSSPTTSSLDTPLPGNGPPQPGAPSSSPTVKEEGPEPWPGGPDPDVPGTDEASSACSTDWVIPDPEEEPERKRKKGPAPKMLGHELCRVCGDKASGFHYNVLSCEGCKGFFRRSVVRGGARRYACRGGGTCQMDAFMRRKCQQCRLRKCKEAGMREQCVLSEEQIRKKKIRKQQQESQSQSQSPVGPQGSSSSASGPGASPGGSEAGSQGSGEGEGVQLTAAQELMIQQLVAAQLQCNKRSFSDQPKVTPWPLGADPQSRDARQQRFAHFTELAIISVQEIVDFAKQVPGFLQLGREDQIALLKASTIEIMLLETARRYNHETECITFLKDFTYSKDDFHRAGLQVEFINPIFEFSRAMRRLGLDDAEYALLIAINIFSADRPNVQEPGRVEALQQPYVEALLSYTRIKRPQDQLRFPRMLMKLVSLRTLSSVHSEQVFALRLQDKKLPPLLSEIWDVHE
In short: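 After 24 h of chemical treatment, transfected HepG2 cells yield total RNA; reporter cDNA is PCR-amplified, FAM-labelled, HpaI-cut and run on capillary electrophoresis. Signal reflects chimeric LXRb-Gal4 activity on GAL4-UAS reporters.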

[5] = biological target: Hepatocyte nuclear factor 4-alpha (Homo sapiens) (UniProt P41235); assay: ATG_HNF4a_TRANS: Attagene TRANS-FACTORIAL HepG2 Assay for human Hepatocyte Nuclear Factor 4 alpha (HNF4a) (AID 2282982); settings: HepG2 HNF4a transactivation reporter, mRNA readout
Chain of Hepatocyte nuclear factor 4-alpha (Homo sapiens) (P41235 whole entry, looked up): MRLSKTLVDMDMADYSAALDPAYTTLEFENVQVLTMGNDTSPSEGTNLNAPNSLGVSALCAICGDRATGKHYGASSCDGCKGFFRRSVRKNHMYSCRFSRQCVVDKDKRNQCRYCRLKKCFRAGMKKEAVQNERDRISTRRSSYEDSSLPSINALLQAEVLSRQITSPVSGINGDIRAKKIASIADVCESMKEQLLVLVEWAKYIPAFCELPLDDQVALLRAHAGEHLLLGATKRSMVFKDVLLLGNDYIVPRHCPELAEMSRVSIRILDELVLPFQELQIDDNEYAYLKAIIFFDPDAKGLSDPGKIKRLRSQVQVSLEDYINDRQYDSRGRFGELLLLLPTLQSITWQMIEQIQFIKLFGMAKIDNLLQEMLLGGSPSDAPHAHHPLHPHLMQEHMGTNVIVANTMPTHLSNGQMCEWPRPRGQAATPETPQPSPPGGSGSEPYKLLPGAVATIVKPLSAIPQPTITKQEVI
In short: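 Multiplexed reporter assay: transfected HepG2, 24 h exposure, total RNA → oligo(dT) RT → PCR → 6-FAM extension → HpaI digest → CE fluorescence. DMSO = negative control.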

[6] = ATG_M_06_TRANS: Attagene TRANS-FACTORIAL HepG2 Assay for M06 Transcription Factor (Internal Marker) (AID 2282983); settings: HepG2 Attagene TRANS M06 internal marker reporter
In short: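 mRNA levels of a reporter transcript, quantified as FAM fluorescence on capillary electrophoresis, served as readout. HepG2 cells expressing exogenous GAL4-chimera reporter constructs were exposed for 24 h. Gain of signal over DMSO was evaluated.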

[7] = ATG_M_32_TRANS: Attagene TRANS-FACTORIAL HepG2 Assay for M32 Transcription Factor (Internal Marker) (AID 2282984); settings: HepG2 Attagene TRANS M32 internal marker reporter
In short: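 Cell-based TRANS-format assay in HepG2: exogenous chimeric GAL4 reporter units transiently expressed, compounds applied 24 h. Reporter mRNA detected by RT-PCR plus capillary electrophoresis; this readout is an internal background marker.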

[8] = biological target: Nuclear receptor subfamily 4 group A member 2 (Homo sapiens) (UniProt P43354); assay: ATG_NURR1_TRANS: Attagene TRANS-FACTORIAL HepG2 Assay for human Nuclear Receptor Related Protein 1 (NURR1) (AID 2282985); settings: HepG2 Attagene TRANS reporter, mRNA readout
Chain of Nuclear receptor subfamily 4 group A member 2 (Homo sapiens) (P43354 whole entry, looked up, the tested form may be a part): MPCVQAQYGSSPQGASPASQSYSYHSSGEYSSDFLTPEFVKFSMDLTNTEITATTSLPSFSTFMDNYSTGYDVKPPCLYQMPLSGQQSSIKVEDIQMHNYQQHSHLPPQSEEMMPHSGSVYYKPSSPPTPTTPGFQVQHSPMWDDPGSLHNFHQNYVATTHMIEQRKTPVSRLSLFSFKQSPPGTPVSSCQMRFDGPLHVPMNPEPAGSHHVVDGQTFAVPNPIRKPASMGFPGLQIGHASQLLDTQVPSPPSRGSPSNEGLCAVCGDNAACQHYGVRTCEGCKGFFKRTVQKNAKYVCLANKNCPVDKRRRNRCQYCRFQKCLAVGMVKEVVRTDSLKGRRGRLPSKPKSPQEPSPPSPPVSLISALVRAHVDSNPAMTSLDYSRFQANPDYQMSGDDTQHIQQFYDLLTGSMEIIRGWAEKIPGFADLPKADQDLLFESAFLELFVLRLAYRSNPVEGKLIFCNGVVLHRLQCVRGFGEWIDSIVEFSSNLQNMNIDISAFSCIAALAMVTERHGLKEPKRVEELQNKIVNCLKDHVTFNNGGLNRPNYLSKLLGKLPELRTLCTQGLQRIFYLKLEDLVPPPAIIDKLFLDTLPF
In short: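 Measures transcriptional activation by an exogenous NR-Gal4 chimera in transfected HepG2 liver cells. After 24 h, reporter RNA is reverse-transcribed, amplified and resolved by capillary electrophoresis; DMSO defines baseline.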

[9] = biological target: Transcriptional activator Myb (Homo sapiens) (UniProt P10242); assay: ATG_Myb_CIS: Attagene CIS-FACTORIAL HepG2 Assay for human Myeloblastosis (Myb) Proto-Oncogene Transcription Factor (AID 2282986; active = hit-call score of the fitted dose curve at least 0.9, where 1 is the maximum; inactive = score below 0.9); settings: HepG2 Attagene CIS-FACTORIAL Myb reporter transcription; actives raise or lower the signal
Chain of Transcriptional activator Myb (Homo sapiens) (P10242 whole entry, looked up): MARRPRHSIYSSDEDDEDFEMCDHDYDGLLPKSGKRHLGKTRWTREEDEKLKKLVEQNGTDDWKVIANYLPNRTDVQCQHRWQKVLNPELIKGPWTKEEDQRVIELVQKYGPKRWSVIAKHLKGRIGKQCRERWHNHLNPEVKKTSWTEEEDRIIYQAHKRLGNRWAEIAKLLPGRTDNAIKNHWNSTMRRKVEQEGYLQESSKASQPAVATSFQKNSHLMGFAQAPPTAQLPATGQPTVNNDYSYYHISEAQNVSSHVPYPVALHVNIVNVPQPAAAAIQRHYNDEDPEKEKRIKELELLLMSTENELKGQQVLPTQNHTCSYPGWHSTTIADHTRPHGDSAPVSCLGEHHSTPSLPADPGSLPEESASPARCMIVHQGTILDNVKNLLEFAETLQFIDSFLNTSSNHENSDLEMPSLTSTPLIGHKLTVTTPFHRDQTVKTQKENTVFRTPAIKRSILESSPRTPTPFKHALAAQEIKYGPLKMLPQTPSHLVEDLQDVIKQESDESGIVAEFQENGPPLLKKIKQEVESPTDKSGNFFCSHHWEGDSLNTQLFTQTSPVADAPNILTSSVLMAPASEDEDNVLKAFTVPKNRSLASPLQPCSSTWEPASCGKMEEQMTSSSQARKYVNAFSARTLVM
In short: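 Reporter transcript levels, quantified by fluorescent RT-PCR and capillary electrophoresis, serve as the read-out. Transfected HepG2 cells carrying cis-promoter reporter units are dosed for 24 hours, and curves are fitted bidirectionally against DMSO controls.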

[10] = biological target: Estrogen-related receptor gamma (Homo sapiens) (UniProt P62508); assay: ATG_ERRg_TRANS: Attagene TRANS-FACTORIAL HepG2 Assay for human Estrogen-Related Receptor gamma (ERRg) (AID 2282977); settings: HepG2 Attagene TRANS reporter, ERRg transactivation;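 also: hits increase reporter signal over DMSO so potencies reflect activators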
Chain of Estrogen-related receptor gamma (Homo sapiens) (P62508 whole entry, looked up, the tested form may be a part): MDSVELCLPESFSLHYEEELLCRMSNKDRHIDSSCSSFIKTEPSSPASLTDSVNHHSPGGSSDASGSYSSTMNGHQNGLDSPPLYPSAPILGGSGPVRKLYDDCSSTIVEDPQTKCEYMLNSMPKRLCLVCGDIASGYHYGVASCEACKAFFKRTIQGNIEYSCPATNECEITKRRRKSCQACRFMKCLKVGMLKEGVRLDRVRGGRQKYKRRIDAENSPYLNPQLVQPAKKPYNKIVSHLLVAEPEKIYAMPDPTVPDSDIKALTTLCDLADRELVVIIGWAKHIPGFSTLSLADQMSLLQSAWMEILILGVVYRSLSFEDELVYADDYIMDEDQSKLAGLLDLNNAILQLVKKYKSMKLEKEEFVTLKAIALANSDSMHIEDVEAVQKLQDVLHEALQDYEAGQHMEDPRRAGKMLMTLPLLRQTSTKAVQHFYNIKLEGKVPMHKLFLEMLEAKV
In short: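 Readout: fluorescent reporter-mRNA fragments resolved by capillary electrophoresis after RT-PCR and HpaI cut. Cells: transiently transfected HepG2 carrying GAL4-UAS reporters driven by exogenous NR-Gal4 chimeras, dosed 24 h. Activity fitted upward relative to DMSO baseline.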

Measured: AC50

O=C(O)C(F)(F)C(F)(F)C(F)(F)C(F)(F)C(F)(F)C(F)(F)C(F)(F)C(F)(F)Cl
active: [2] 82.3 µM | [8] 31.2 µM
inactive: [1] | [2] | [3] | [4] | [5] | [6] | [7] | [8] | [9]

C=CC(F)(F)C(F)(F)C(F)(F)C(F)(F)C(F)(F)C(F)(F)C(F)(F)C(F)(F)C=C
inactive: [1] | [2] | [3] | [7] | [9]

OCC(F)(F)C(F)(F)C(F)(F)C(F)F
not listed: [7] | [8] | [10]
inactive: all other assays above

[Co]
inactive: [10] | [2] | [3] | [7] | [8] | [9]

O=C(O)C(F)(F)C(F)(F)F
not listed: [4] | [7] | [10]
inactive: all other assays above

Oc1ccc(Nc2ccccc2)cc1
inactive: [10] | [2] | [5] | [6] | [8] | [9]

CC(CCl)OP(=O)(OC(C)CCl)OC(C)CCl (stereo not drawn)
inactive: [1] | [2] | [3] | [6] | [8] | [9]

CC(=O)Nc1ccc(N=Nc2cc(C)ccc2O)cc1
inactive: [10] | [2] | [5] | [6] | [8] | [9]

CN(C)Cc1ccccc1O
inactive: [1] | [2] | [3] | [6] | [8] | [9]

Nc1cc(Cl)c(N)c(Cl)c1
not listed: [6] | [7] | [10]
inactive: all other assays above

OCCCC(F)(F)C(F)(F)C(F)(F)F
not listed: [4] | [5] | [10]
inactive: all other assays above

O=C(O)C(F)(OC(F)(F)C(F)(OC(F)(F)C(F)(F)C(F)(F)F)C(F)(F)F)C(F)(F)F (stereo not drawn)
active: [8] 98.8 µM
inactive: [1] | [2] | [3] | [5] | [6] | [8] | [9]

FC(F)(F)C(F)(F)C(F)(F)C(F)(F)C(F)(F)C(F)(F)C(F)(F)C(F)(F)F
not listed: [4] | [10]
inactive: all other assays above

O=C(CC(=O)C(F)(F)C(F)(F)F)C(F)(F)F
inactive: [1] | [2] | [3] | [6] | [8] | [9]

FC(F)(I)C(F)(F)C(F)(F)C(F)(F)I
inactive: [10] | [3] | [8] | [9]

O=S(=O)(O)C(F)(F)C(F)(F)C(F)(F)C(F)(F)C(F)(F)C(F)(F)C(F)(F)F
active: [9] 160 µM
inactive: [1] | [2] | [3] | [6] | [7] | [9]

C=C(C)C(=O)OCCC(F)(F)C(F)(F)C(F)(F)C(F)(F)C(F)(C(F)(F)F)C(F)(F)F
inactive: [1] | [2] | [3] | [6] | [9]

CCN(CC)c1ccc2c(C)cc(=O)oc2c1
active: [3] 26.2 µM
inactive: [1] | [2] | [8] | [9]

OC[C@@H](O)[C@@H](O)[C@H](O)[C@@H](O)CO
inactive: [10] | [6] | [8] | [9]

Cc1ccc(S(=O)(=O)OCC(F)(F)C(F)(F)C(F)(F)C(F)(F)C(F)(F)C(F)F)cc1
not listed: [5] | [7] | [10]
inactive: all other assays above

CCN(Cc1cccc(S(=O)(=O)O)c1)c1ccc(C(=C2C=CC(=[N+](CC)Cc3cccc(S(=O)(=O)O)c3)C=C2)c2ccc(O)cc2S(=O)(=O)[O-])cc1
inactive: [10] | [2] | [3] | [7] | [8] | [9]

CCCCOCCOCCOC(=O)CCCCC(=O)OCCOCCOCCCC
not listed: [3] | [4] | [10]
inactive: all other assays above

CC(C)c1ccccc1N
inactive: [10] | [5] | [8] | [9]

CCc1ccc(C(c2ccc(CC)cc2)C(Cl)Cl)cc1
not listed: [3] | [5] | [10]
inactive: all other assays above

FC(F)(F)C(F)(F)C(F)(F)C(F)(F)C(F)(F)C(F)(F)CC1CO1 (stereo not drawn)
inactive: [1] | [2] | [3] | [7] | [9]

FC(F)(F)C(F)(F)C(F)(F)C(F)(F)CCI
inactive: [1] | [3] | [6] | [8] | [9]

CCCCCCOC(=O)c1ccccc1
inactive: [5] | [6] | [9]

CC(C)(C)c1ccc(OC2CCCCC2O)cc1 (stereo not drawn)
inactive: [2] | [3] | [9]
active: [8] 100 µM

C=C(C)C(=O)OCC(F)(F)C(F)(F)C(F)(F)C(F)(F)C(F)(F)C(F)(F)C(F)(F)F
inactive: [1] | [3] | [4] | [6] | [8] | [9]

COC(=O)CCC(F)(F)C(F)(F)C(F)(F)C(F)(F)F
inactive: [2] | [6] | [9]

O=C(O)C(F)(F)C(F)(F)C(F)(F)C(F)(F)C(F)(F)C(F)(F)C(F)(F)C(F)(F)C(F)(F)C(F)(F)C(F)(F)C(F)(F)C(F)(F)F
inactive: [1] | [3] | [6] | [8] | [9]

CCCCCCCCC(F)(F)C(F)(F)C(F)(F)C(F)(F)C(F)(F)C(F)(F)F
inactive: [1] | [2] | [6] | [8] | [9]

FC(F)(F)C(F)(F)C(F)(F)C(F)(F)C(F)(F)C(F)(F)C(F)(F)C(F)(F)CCS
inactive: [2] | [3] | [7] | [9]

CO[Si](OC)(c1ccccc1)c1ccccc1
inactive: [1] | [2] | [5] | [9]

CCC(=O)OCCc1ccccc1
inactive: [2] | [9]

CCCCCCC(C)OC(=O)CCCCC(=O)OC(C)CCCCCC (stereo not drawn)
inactive: [5] | [8] | [9]

CNC(=S)NC
inactive: [2] | [4] | [5] | [6] | [8] | [9]

O=C(OCCOCCOCCOC(=O)c1ccccc1)c1ccccc1
inactive: [1] | [3] | [5] | [6] | [9]

C=CC(=O)OCC(F)(F)C(F)(F)C(F)(F)C(F)(F)C(F)(F)C(F)(F)C(F)(F)F
inactive: [2] | [3] | [6] | [8] | [9]

C1COCCN1
inactive: [4] | [5] | [6] | [7] | [8] | [9]

Cc1cccc(N(C)C)c1
inactive: [1] | [5] | [6] | [7] | [9]

FC(F)(F)C(F)(F)C(F)(F)C(F)(F)C(F)(F)C(F)(F)C(F)(F)I
inactive: [2] | [3] | [6] | [9]

CCCCNc1ccccc1
inactive: [2] | [3] | [5] | [8] | [9]

O=P(O)(O)OCCC(F)(F)C(F)(F)C(F)(F)C(F)(F)C(F)(F)C(F)(F)F
inactive: [2] | [6] | [9]

Nc1ccc([N+](=O)[O-])cc1O
inactive: [2] | [3] | [6] | [7] | [8] | [9]

CC(C)OC(=O)c1ccccc1C(=O)OC(C)C
inactive: [1] | [2] | [6] | [8] | [9]

NC(=O)C(F)(F)C(F)(F)C(F)(F)C(F)(F)F
inactive: [1] | [2] | [6] | [7] | [8] | [9]

C=CC(=O)OCC(F)(F)C(F)(F)C(F)(F)C(F)(F)COC(=O)C=C
active: [5] 240 µM
not listed: [1] | [2] | [10]
inactive: all other assays above

COC(OC(C)=O)c1ccccc1 (stereo not drawn)
inactive: [1] | [5] | [9]

COC(=O)C1CCC(C(=O)OC)CC1 (stereo not drawn)
inactive: [2] | [7] | [8] | [9]

O=C(O)C(F)(F)C(F)(F)OC(F)(F)F
inactive: [1] | [3] | [6] | [9]

O=S(=O)(O)c1ccc2ccccc2c1
inactive: [3] | [6] | [7] | [8] | [9]

Nc1ccc(Oc2cccc(Oc3ccc(N)cc3)c2)cc1
active: [5] 160 µM | [9] 108 µM
inactive: [1] | [6]

O[Si](c1ccccc1)(c1ccccc1)c1ccccc1
inactive: [1] | [6] | [7] | [8] | [9]
active: [2] 85.2 µM

N=C(N)C(F)(F)C(F)(F)C(F)(F)C(F)(F)C(F)(F)C(F)(F)C(F)(F)F
inactive: [2] | [6] | [7] | [8] | [9]

C=CC/C=C/C/C=C/C/C=C/C
inactive: [1] | [6] | [8] | [9]

OCC(F)(F)C(F)(F)C(F)(F)C(F)(F)C(F)(F)C(F)(F)F
inactive: [1] | [2] | [8] | [9]

CCCCCC=O
not listed: [1] | [4] | [10]
inactive: all other assays above

c1ccc(-c2ccccc2-c2ccccc2)cc1
active: [8] 27.2 µM
inactive: [1] | [2] | [9]

O=C(C=Cc1ccccc1)OCC=Cc1ccccc1
inactive: [4] | [5] | [6] | [9]
